High-throughput results as filed in PubChem.
SW480 rereplic: induces DNA re-replication in SW480 colon adenocarcinoma cells. SW480 DNA re-replication, Hoechst DNA content imaging, 48 h. Potency, µM (series often up to 46.1 µM), for the others: at the highest dose re-replication activation, hits mostly activators. actives 1.8% (n = 340,000). AID 624297; also: potency is read from the fitted curve at half-maximal effect; % of control where 0% means no effect; nearly all actives have a fitted effect of over 55% in size
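Cells (250 per well) received 23 nL compound or DMSO by pin tool and were kept 48 hr at 37 C, 5% CO2. Nuclei were then stained with Hoechst for 40 min and scanned for DNA content.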
DRD3 antagonist: D3 dopamine receptor (human) antagonism. P35462. D3R cells, DiscoveRx beta-arrestin luminescence, antagonist mode; hits give low values. max response, negative = inhibition, %. actives 2.5% (n = 360,000); in the data active = max response below about -50%; inconclusive = no clear call, values can overlap the other calls; also: % is scaled to controls: 0 for no effect and ±100 for the full control effect
Target sequence (P35462 whole entry, looked up): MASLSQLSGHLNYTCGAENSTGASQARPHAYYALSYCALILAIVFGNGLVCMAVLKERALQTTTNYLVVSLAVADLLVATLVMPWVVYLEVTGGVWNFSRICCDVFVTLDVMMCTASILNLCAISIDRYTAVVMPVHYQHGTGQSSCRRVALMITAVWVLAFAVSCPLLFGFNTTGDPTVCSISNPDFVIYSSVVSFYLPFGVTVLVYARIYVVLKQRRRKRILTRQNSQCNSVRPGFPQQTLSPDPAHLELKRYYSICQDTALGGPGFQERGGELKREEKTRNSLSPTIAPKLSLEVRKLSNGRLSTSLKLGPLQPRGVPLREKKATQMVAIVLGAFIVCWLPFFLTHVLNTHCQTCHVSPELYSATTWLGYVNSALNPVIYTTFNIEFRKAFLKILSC
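Cells plated overnight at 1500 cells/well, then exposed to library compounds with dopamine controls for 90 minutes at 37 degrees C. DiscoveRx reagent added for 30–60 minutes at room temperature; luminescence read, quantitative HTS format.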
KB-V1 MDR tox: KB-V1 MDR subline cytotoxicity; KB-V1 MDR cells viability, CellTiter-Glo, 72 h; Potency, µM (top dose mostly 46.1 µM), most hits filed as cytotoxic; actives 3.4% (n = 400,000); also: potency is read from the fitted curve at half-maximal effect; % is scaled to controls: 0 for no effect and ±100 for the full control effect; nearly all actives have a fitted effect of over 60% in size
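Potencies derive from concentration-effect curves fitted to normalized luminescence (CellTiter-Glo) of KB-V1 cells treated for 72 h at 37 degrees C in phenol-red-free DMEM containing 10% FBS.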
MCF10A rerep: DNA re-replication induction in MCF 10a cells | MCF 10A DNA re-replication, Hoechst nuclear intensity, 48 h | Potency, µM (doses to about 46.1 µM), for inactives: at the top dose activity, positive = re-replication, usual class: activators | actives 2.9% (n = 350,000); also: potency is read from the fitted curve at half-maximal effect; % of control where 0% means no effect; nearly all actives have a fitted effect of over 50% in size
KB-3-1 cytotox: KB-3-1 parental cell cytotoxicity | Potency, µM (titrated, usually from 46.1 µM), hits mostly cytotoxic | actives 1.4% (n = 400,000) | KB-3-1 viability, CellTiter-Glo ATP luminescence, 72 h | AID 1347075; also: potency is read from the fitted curve at half-maximal effect; % is scaled to controls: 0 for no effect and ±100 for the full control effect; nearly all actives have a fitted effect of over 60% in size
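Cytotoxicity in the drug-sensitive parental line KB-3-1 was scored as loss of CellTiter-Glo luminescence following 72 h incubation with compound. Values come from curve fitting of normalized concentration-response data.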
DRD3 agonist: activates the human D3 dopamine receptor; D3R DiscoveRx beta-arrestin cells, luminescence, 90 min; max activation, %; actives 0.58% (n = 410,000); AID 652048; in the data active = max activation above about 30%; also: 0% is about no effect
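Agonist-mode cell screen: cells plated at 1500/well and incubated overnight at 37 °C, then exposed to library compounds for 90 min at 37 °C. Detection reagent was added for 30–60 min at room temperature, and luminescence was read.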
The depositor's hits bear a star; [ ] = remark or other dose. Most compounds without a hit are left out; they make up all but 8.9% or so of the library. Unless noted, calls follow the shape of the dose curve; as a rule, active = well fitted curve in the direction sought with a large enough effect; inconclusive = small, poorly fitted or top-dose-only effect, or another doubt; inactive = no such curve, though single readings can be large; an effect the other way counts as inactive or inconclusive.

Screening CC1CCN(c2ccccc2NC(=S)NC(=O)c2ccco2)CC1 returned SW480 rereplic 9%, DRD3 antagonist 7, KB-V1 MDR tox 18µM*, MCF10A rerep 18µM*, KB-3-1 cytotox inactive and DRD3 agonist 1.
`O=C(Nc1cnn(C23CC4CC(CC(C4)C2)C3)c1)c1cnn2c(C(F)(F)F)cc(-c3ccco3)nc12` gave SW480 rereplic -15%, DRD3 antagonist -18, KB-V1 MDR tox 8.2µM*, MCF10A rerep -15%, KB-3-1 cytotox inactive and DRD3 agonist -5.
For Cc1ccc(-c2cc(C(=O)N/N=C/c3c(C)nn(-c4ccccc4)c3C)n[nH]2)s1 the results were SW480 rereplic 1.3µM*, DRD3 antagonist 9, KB-V1 MDR tox inactive, MCF10A rerep inconclusive, KB-3-1 cytotox inactive and DRD3 agonist -4.
For COc1cc(NC(=O)c2ccc3oc(=O)c(S(=O)(=O)c4ccccc4)cc3c2)cc(OC)c1 the results were KB-V1 MDR tox inactive, KB-3-1 cytotox inconclusive and DRD3 agonist 1.
For COc1ccc(CCNC(=O)C2CCN(c3nc4ccccc4nc3C(F)(F)F)CC2)cc1OC the results were KB-V1 MDR tox inconclusive, KB-3-1 cytotox inactive and DRD3 agonist 9.
For Cc1sc2ncnc(NCC(C)(C)N3CCOCC3)c2c1C the results were SW480 rereplic -7%, DRD3 antagonist -7, KB-V1 MDR tox 4.1µM*, MCF10A rerep 2%, KB-3-1 cytotox inconclusive and DRD3 agonist 4.
CCCCCCCCCCCCCCCCC(C(=O)O)C(O)(CC(=O)O)C(=O)O (configuration not stated) was read as SW480 rereplic 0%, MCF10A rerep 30µM* and DRD3 agonist 40*.
`c1ccc(Cn2nnc3c(N4CCc5ccccc5C4)ncnc32)cc1` gave SW480 rereplic 4%, DRD3 antagonist -22, KB-V1 MDR tox 15µM*, MCF10A rerep inconclusive, KB-3-1 cytotox inactive and DRD3 agonist -3.
Screening Cc1oc(=O)c(NC(=O)c2ccccc2)cc1C(N)=O returned SW480 rereplic -3%, DRD3 antagonist 15, KB-V1 MDR tox inactive, MCF10A rerep -4%, KB-3-1 cytotox inactive and DRD3 agonist 0.
`NC(=O)CC(NC(=O)Cc1ccc(Cl)cc1)c1ccc(NC2CC3CCC2C3)c([N+](=O)[O-])c1` (configuration not stated) gave SW480 rereplic -29%, DRD3 antagonist -63*, KB-V1 MDR tox inactive, MCF10A rerep -10%, KB-3-1 cytotox inactive and DRD3 agonist -8.
For Oc1[nH]c2ccc(Br)cc2c1N=NC(=S)NCC1CCCO1 (configuration not stated) the results were SW480 rereplic 14%, DRD3 antagonist -15, KB-V1 MDR tox inactive, MCF10A rerep -6%, KB-3-1 cytotox inconclusive and DRD3 agonist -19.
Screening O=C(NC1CCCC1)C(c1ccncc1)N(Cc1ccccc1)C(=O)Cc1cccs1 (configuration not stated) returned SW480 rereplic -3%, DRD3 antagonist 4, KB-V1 MDR tox inconclusive, MCF10A rerep 0%, KB-3-1 cytotox inactive and DRD3 agonist 0.
CN(Cc1ccccc1)C(=O)Nc1ccc2c(c1)N(C)C(=O)c1ccccc1S2 was read as KB-V1 MDR tox inactive, KB-3-1 cytotox inactive and DRD3 agonist -17.
For CC(C)C[C@H](NC(=O)OC(C)(C)C)c1nnc(SCc2cccc(F)c2)o1 the results were SW480 rereplic 6%, DRD3 antagonist -17, KB-V1 MDR tox inactive, MCF10A rerep 7%, KB-3-1 cytotox inactive and DRD3 agonist -3.
For O=C(N/N=C/c1ccccc1C(=O)O)c1cccc(S(=O)(=O)N2CCOCC2)c1 the results were SW480 rereplic -1%, DRD3 antagonist -1, KB-V1 MDR tox inconclusive, MCF10A rerep 12%, KB-3-1 cytotox inactive and DRD3 agonist -2.
`Cc1cc(NC(=O)COc2ccccc2C(N)=O)no1` gave SW480 rereplic -7%, DRD3 antagonist -1, KB-V1 MDR tox inactive, MCF10A rerep -10%, KB-3-1 cytotox inactive and DRD3 agonist 1.
`C#CCOc1ccc(/C=C2\SC(=S)N(Cc3cccnc3)C2=O)cc1` gave SW480 rereplic 15µM*, DRD3 antagonist 5, KB-V1 MDR tox inconclusive, MCF10A rerep 21µM*, KB-3-1 cytotox 21µM* and DRD3 agonist -2.
For Cc1ccc(Cl)cc1NC(=O)c1ccc(-c2nc(CSc3ccccc3)c(C)o2)cc1 the results were KB-V1 MDR tox inactive, KB-3-1 cytotox inconclusive and DRD3 agonist -5.
`O=C(Nc1nccs1)c1ccc(COc2ccc(F)cc2)o1` gave SW480 rereplic -6%, DRD3 antagonist 19, KB-V1 MDR tox inactive, MCF10A rerep 2.9µM*, KB-3-1 cytotox inactive and DRD3 agonist -8.
Screening O=C(Oc1ccccc1)c1ccc(COC(=O)c2cnccn2)cc1 returned SW480 rereplic inconclusive, DRD3 antagonist -106*, KB-V1 MDR tox inactive, MCF10A rerep -2%, KB-3-1 cytotox inactive and DRD3 agonist -2.
`CC1(C)CC(=O)C2=C(C1)NC1=C(C(=O)c3ccccc31)C2c1ccc(Cl)cc1` (configuration not stated) gave SW480 rereplic 3%, DRD3 antagonist -27, KB-V1 MDR tox 15µM*, MCF10A rerep inconclusive, KB-3-1 cytotox inconclusive and DRD3 agonist -6.
COc1cc(C(=O)N/N=C(\C)c2ccc3c(c2)OCO3)cc(OC)c1OC was read as SW480 rereplic 2.6µM*, DRD3 antagonist -10, KB-V1 MDR tox 5.2µM*, MCF10A rerep 4.1µM*, KB-3-1 cytotox 4.6µM* and DRD3 agonist -3.
`Cc1ccc(C2(C)NC(=O)N(CC(=O)NCCC3=CCCCC3)C2=O)cc1` (configuration not stated) gave SW480 rereplic -1%[9.22 µM], DRD3 antagonist -8, KB-V1 MDR tox inactive, MCF10A rerep -5%, KB-3-1 cytotox inactive and DRD3 agonist 1.
CCOC(=O)N1CCc2c(sc3c2C(=O)NC(c2ccc(N(C)C)cc2)N3)C1 (configuration not stated) was read as DRD3 agonist -8.
COc1ccc(NC(=O)CN(C)C(=O)c2cccc(S(=O)(=O)N3CCN(c4ccc(F)cc4)CC3)c2)cc1 was read as SW480 rereplic -11%, DRD3 antagonist 2, KB-V1 MDR tox inactive, MCF10A rerep 5%, KB-3-1 cytotox inconclusive and DRD3 agonist -3.
COc1ccccc1/C=C/C(=O)OCC(=O)Nc1c(C)nn(-c2ccccc2)c1C was read as SW480 rereplic -3%, DRD3 antagonist 86, KB-V1 MDR tox inactive, MCF10A rerep -4%, KB-3-1 cytotox inactive and DRD3 agonist 6.
Screening O=C1N[C@@H](Cc2ccccc2)COC(=O)[C@@H](Cc2ccc(F)cc2)C/C=C\C[C@@H]1CC(=O)N(CCO)Cc1ccccc1 returned SW480 rereplic inconclusive, DRD3 antagonist -19, KB-V1 MDR tox inconclusive, MCF10A rerep 23µM*, KB-3-1 cytotox inconclusive and DRD3 agonist -14.
